Source: PubChem BioAssay (Tox21)
Inconclusive results are not listed. Some structures have more than one record in an assay (separate samples or runs), and their calls can disagree. Activity calls are given as the source filed them. Unless noted, the call rests on the fitted dose curve; in most records, active means well fitted curve in the direction sought with a large enough effect in the repeat runs; inconclusive means weak or mixed curves; inactive means no such curve, though single readings can be large; an effect the other way counts as inactive or inconclusive.

What was measured:
[1] = target: Luciferin 4-monooxygenase (Photinus pyralis) (UniProt P08659); assay: qHTS assay to identify small molecule inhibitors of firefly luciferase (AID 1224835); further: nearly all actives have a fitted effect of over 25% in size; conditions: purified P. pyralis luciferase, luminescence inhibition; series mostly up to 115 µM
Outline: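 Biochemical qHTS: compounds run as interplate titrations against purified firefly enzyme, with D-luciferin and ATP each at its KM concentration. Light output recorded by CCD imaging.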

[2] = qHTS assay to identify small molecule agonists of the constitutive androstane receptor (CAR) signaling pathway - cell viability counter screen (AID 1224836); conditions: HepG2-CYP2B6-hCAR viability, CellTiter-Fluor, 23 h, PK11195 added to every well; series mostly up to 92.4 µM; further: nearly all actives have a fitted effect of over 45% in size
Outline: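 HepG2 cells stably carrying hCAR and a CYP2B6-2.2kb reporter were plated 4 h, then given compounds at 15 concentrations plus PK11195 (final 0.75 uM). After 23 h at 37 C, viability was read by CellTiter-Fluor fluorescence.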

[3] = qHTS assay to identify small molecule antagonists of the constitutive androstane receptor (CAR) signaling pathway - cell viability counter screen (AID 1224837); conditions: HepG2-CYP2B6-hCAR viability, CellTiter-Fluor, 23 h, co-treated with 50 nM CITCO; series mostly up to 92.4 µM; further: nearly all actives have a fitted effect of over 45% in size
Outline: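 In quantitative HTS format, compounds at 15 concentrations were applied to HepG2 cells double-transfected with hCAR and CYP2B6-2.2kb under 50 nM CITCO stimulation; live-cell protease activity was read after 23 hr via CellTiter-Fluor.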

[4] = target: Nuclear receptor subfamily 1 group I member 3 (Homo sapiens) (UniProt Q14994); assay: qHTS assay to identify small molecule antagonists of the constitutive androstane receptor (CAR) signaling pathway (AID 1224838); conditions: HepG2-CYP2B6-hCAR luciferase, CITCO-stimulated, 24 h; series mostly up to 92.4 µM; further: nearly all actives have a fitted effect of over 40% in size
Outline: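 CITCO-stimulated (50 nM final) HepG2 cells stably transfected with hCAR and CYP2B6-2.2kb luciferase were exposed to compounds at 15 concentrations for 24 h at 37 C/5% CO2. A luciferase reagent was added and luminescence recorded after 30 min.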

[5] = target: Nuclear receptor subfamily 1 group I member 3 (Homo sapiens) (UniProt Q14994); assay: qHTS assay to identify small molecule agonists of the constitutive androstane receptor (CAR) signaling pathway (AID 1224839); conditions: HepG2 hCAR CYP2B6-luciferase, agonist mode, 24 h; series mostly up to 92.4 µM; further: nearly all actives have a fitted effect of over 15% in size
Outline: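 HepG2 cells stably expressing hCAR and a CYP2B6-2.2kb luciferase reporter were treated with compounds at 15 concentrations plus 0.75 uM PK11195 (final) for 24 h at 37 C; luminescence was read after ONE-Glo addition.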

[6] = qHTS assay to identify small molecule antagonists of the estrogen related receptor signaling pathway with the pleiotropic PPARgamma coactivator (PGC) from Tox21 10K library - cell viability counter screen (AID 1224840; active means well fitted cell-killing curve with a large enough effect in the repeat runs, not every such curve was filed as active; further: nearly all actives have a fitted effect of over 40% in size); conditions: PGC/ERR reporter cells viability, CellTiter-Fluor, 17.5 h; series mostly up to 92.4 µM
Outline: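 Viability counter screen, PGC/ERR cells: 17.5 h compound exposure at 37 C, CellTiter-Fluor fluorescence endpoint.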

[7] = target: Thyrotropin receptor (Homo sapiens) (UniProt P16473); assay: qHTS assay to identify small molecule agonists of the thyroid stimulating hormone receptor (TSHR) signaling pathway (AID 1224843; calls by dose curve; further: nearly all actives have a fitted effect of over 45% in size); conditions: TSHR-HEK293 cells, cAMP HTRF, agonist mode, 30 min; series mostly up to 92.4 µM
Outline: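 HEK293/TSHR, 800 cells/well; cpd 30 min RT; add cAMP-d2 + anti-cAMP-cryptate, 1 h RT; fluorescence read on plate reader. 15-pt titration, n=3.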

[8] = qHTS assay to identify small molecule antagonists of the estrogen related receptor signaling pathway with the pleiotropic PPARgamma coactivator (PGC) from Tox21 10K library (AID 1224841; call rule not given here; further: actives are mostly falling curves and most rising ones were filed inactive; nearly all actives have a fitted effect of over 50% in size); conditions: PGC/ERR reporter cell line, ONE-Glo luciferase, 18 h; series mostly up to 92.4 µM
Outline: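 In the PGC/ERR line, DMSO solutions of test chemicals are pin-delivered to 2,000 cells/well six hours after dispensing. Following eighteen hours' incubation, One-Glo reagent is added and luminescence recorded.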

[9] = qHTS assay to identify small molecule agonists of the estrogen related receptor signaling pathway with the pleiotropic PPARgamma coactivator (PGC) from Tox21 10K library (AID 1224842); conditions: PGC/ERR reporter cell line, luciferase ONE-Glo, 18 h; series mostly up to 92.4 µM; further: nearly all actives have a fitted effect of over 15% in size
Outline: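 PGC/ERR reporter cell line, 2,000 cells per well, incubated 6 h at 37 C before 23 nL compound in DMSO was added. After 18 h at 37 C, One-Glo luminescence read following 30 min at room temperature.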

[10] = qHTS assay to identify small molecule agonists of the hypoxia (HIF-1) signaling pathway - cell viability counter screen (AID 1224844; calls by dose curve; further: nearly all actives have a fitted effect of over 50% in size); conditions: HRE-bla ME-180 viability, CellTiter-Glo luminescence, 17 h; series mostly up to 76.8 µM
Outline: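 Same wells as the HIF-1 reporter screen; ME-180 cells carrying HRE-bla, 17 hr treatment at 37C; CellTiter-Glo luminescence read after 30 min at room temperature.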

Measured: Potency
Potency means the concentration at half of the fitted maximal effect.

Sequence of Thyrotropin receptor (Homo sapiens) (P16473 whole entry, looked up): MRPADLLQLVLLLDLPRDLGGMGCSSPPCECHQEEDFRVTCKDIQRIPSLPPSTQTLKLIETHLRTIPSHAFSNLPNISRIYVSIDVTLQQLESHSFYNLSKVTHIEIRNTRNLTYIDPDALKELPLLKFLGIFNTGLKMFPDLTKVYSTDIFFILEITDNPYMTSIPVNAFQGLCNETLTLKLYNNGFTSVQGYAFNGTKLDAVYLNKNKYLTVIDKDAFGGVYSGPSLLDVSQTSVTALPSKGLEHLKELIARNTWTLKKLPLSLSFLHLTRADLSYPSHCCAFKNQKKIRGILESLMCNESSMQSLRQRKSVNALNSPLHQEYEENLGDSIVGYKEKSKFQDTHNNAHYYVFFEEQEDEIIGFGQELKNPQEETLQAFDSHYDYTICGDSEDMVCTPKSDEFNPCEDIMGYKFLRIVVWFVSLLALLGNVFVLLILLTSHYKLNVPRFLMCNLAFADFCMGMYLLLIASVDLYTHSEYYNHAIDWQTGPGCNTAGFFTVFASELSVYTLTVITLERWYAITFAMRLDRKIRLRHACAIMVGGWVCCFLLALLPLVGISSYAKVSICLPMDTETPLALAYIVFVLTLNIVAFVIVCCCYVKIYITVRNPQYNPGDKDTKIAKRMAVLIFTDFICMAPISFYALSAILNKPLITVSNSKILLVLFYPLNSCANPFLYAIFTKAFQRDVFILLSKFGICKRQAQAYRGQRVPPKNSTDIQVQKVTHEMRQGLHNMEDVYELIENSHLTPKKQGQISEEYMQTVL
Sequence of Luciferin 4-monooxygenase (Photinus pyralis) (P08659 whole entry, looked up): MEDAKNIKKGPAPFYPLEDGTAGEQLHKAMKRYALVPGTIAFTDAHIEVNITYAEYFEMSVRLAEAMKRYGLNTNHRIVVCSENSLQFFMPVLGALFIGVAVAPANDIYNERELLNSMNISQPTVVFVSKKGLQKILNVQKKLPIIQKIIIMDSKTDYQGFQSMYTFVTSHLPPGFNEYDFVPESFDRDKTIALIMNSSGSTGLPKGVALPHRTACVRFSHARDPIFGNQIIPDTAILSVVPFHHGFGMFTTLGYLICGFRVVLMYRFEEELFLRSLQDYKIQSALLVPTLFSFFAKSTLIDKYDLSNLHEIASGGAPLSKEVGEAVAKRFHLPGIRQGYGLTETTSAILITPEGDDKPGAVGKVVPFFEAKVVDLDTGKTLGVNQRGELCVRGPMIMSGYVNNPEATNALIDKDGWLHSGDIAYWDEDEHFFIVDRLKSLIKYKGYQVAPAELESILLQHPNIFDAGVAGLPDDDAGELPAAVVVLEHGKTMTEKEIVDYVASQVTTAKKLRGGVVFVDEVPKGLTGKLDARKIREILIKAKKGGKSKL
Sequence of Nuclear receptor subfamily 1 group I member 3 (Homo sapiens) (Q14994 whole entry, looked up): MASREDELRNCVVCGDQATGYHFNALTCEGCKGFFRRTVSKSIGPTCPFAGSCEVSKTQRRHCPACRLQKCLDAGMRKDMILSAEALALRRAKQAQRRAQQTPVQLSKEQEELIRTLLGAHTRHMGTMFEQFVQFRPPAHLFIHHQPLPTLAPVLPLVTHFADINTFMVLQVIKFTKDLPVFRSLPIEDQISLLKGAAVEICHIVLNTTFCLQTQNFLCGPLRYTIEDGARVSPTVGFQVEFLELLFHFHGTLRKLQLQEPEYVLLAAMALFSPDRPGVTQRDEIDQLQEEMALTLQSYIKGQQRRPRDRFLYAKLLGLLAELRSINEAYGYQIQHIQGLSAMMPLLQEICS

O=C(O)CCC(=O)c1ccc(-c2ccccc2)cc1
active: [1] 6.92 µM
not listed: [8] | [9] | [10]
inactive: all other assays above

COc1ccc(-c2cc(C(F)F)nn2-c2ccc(S(N)(=O)=O)cc2)cc1F
not listed: [7]
inactive: all other assays above

CC(C)Cc1ccc(CC(=O)O)cc1
not listed: [7] | [10]
inactive: all other assays above

CC(=O)NCCO
not listed: [8] | [9] | [10]
inactive: all other assays above

COC1CCC=CO1 (stereo unspecified)
inactive: all assays above

O=C1CC[C@@H](C(=O)O)N1
inactive: all assays above

CC(C)(C)C1(CCc2ccc(Cl)cc2)CO1 (stereo unspecified)
not listed: [8] | [9] | [10]
inactive: all other assays above

COc1ccc2nc(S(=O)Cc3ncc(C)c(OC)c3C)[nH]c2c1 (stereo unspecified)
inactive: [2] | [3] | [4] | [6] | [7]
31.3 µM (active) and inactive: [1]
60.4 µM (active) and inactive: [5]

CCSC(=O)N(CC)CC
not listed: [8] | [9]
inactive: all other assays above

SCCc1cnccn1
inactive: all assays above

CC(=O)OCC(=O)[C@@]1(OC(C)=O)[C@@H](C)C[C@H]2[C@@H]3C[C@H](F)C4=CC(=O)C=C[C@]4(C)[C@@]3(F)[C@@H](O)C[C@@]21C
inactive: [1] | [2] | [3] | [4] | [5] | [6]

O=C(O)c1ccc(O)cc1O
inactive: all assays above

CC12CC3CC(C)(C1)CC(N)(C3)C2
not listed: [10]
inactive: all other assays above

Cc1c(C2(c3cc(Br)c(O)c(Br)c3C)OS(=O)(=O)c3ccccc32)cc(Br)c(O)c1Br
active: [1] 8.67 µM | [2] 14.9 µM | [3] 18.8 µM | [4] 11.8 µM | [6] 18.8 µM | [8] 11.8 µM | [10] 16.9 µM
inactive: [5] | [9]

O=C(O)c1cccc(Oc2ccccc2)c1
not listed: [10]
inactive: all other assays above

O=C1c2ccccc2C(=O)c2c(O)ccc(O)c21
active: [5] 48.6 µM | [8] 0.545 µM
not listed: [7]
inactive: all other assays above

CN=C(N)NC(=O)Nc1c(C)cccc1C
inactive: all assays above

CCCCC[C@H](O)/C=C/[C@H]1[C@H](O)CC(=O)[C@@H]1C/C=C\CCCC(=O)O
active: [7] 0.0266 µM
not listed: [8] | [9]
inactive: all other assays above

Nc1ccc(F)cc1
not listed: [7] | [10]
inactive: all other assays above

CC(C)N=C=NC(C)C
not listed: [7]
inactive: all other assays above

Nc1ccc(NC(=O)c2ccc(N)cc2)cc1
active: [1] 40 µM
not listed: [7]
inactive: all other assays above

O=C(NC(Cc1cc(=O)[nH]c2ccccc12)C(=O)O)c1ccc(Cl)cc1 (stereo unspecified)
not listed: [8] | [9] | [10]
inactive: all other assays above

Cc1ccc(Nc2c(F)cccc2Cl)c(CC(=O)O)c1
inactive: all assays above

N[C@@H](Cc1cc(I)c(O)c(I)c1)C(=O)O
inactive: all assays above

CCNc1nc(N)nc(Cl)n1
active: [4] 24.3 µM
inactive: all other assays above

CCO[Si](C)(CCCOCC1CO1)OCC (stereo unspecified)
inactive: all assays above

CCN(Cc1cccc(S(=O)(=O)O)c1)c1ccc(C(=C2C=CC(=[N+](CC)Cc3cccc(S(=O)(=O)O)c3)C=C2)c2ccc(O)cc2S(=O)(=O)[O-])cc1
inactive: [5] | [9]
active: [1] 10.8 µM | [2] 16.6 µM | [3] 29.5 µM | [4] 11.7 µM | [6] 33.1 µM | [8] 16.6 µM

COC(=O)CC(C(C)=O)C(=O)OC (stereo unspecified)
not listed: [8] | [9]
inactive: all other assays above

CC(=O)OCC1=C(C(=O)O)N2C(=O)[C@@H](NC(=O)CSc3ccncc3)[C@H]2SC1
inactive: all assays above

COC(=O)c1sccc1S(N)(=O)=O
inactive: all assays above

O=C(NS(=O)(=O)/C=C/c1ccccc1)c1ccc(F)cc1Cl
active: [9] 13.7 µM
inactive: all other assays above

C=Cc1ccc(OC(C)=O)cc1
inactive: all assays above

CCC(C)(C)C(=O)O
not listed: [8] | [9] | [10]
inactive: all other assays above

COc1cc(NC(C)CCCN)c2ncccc2c1 (stereo unspecified)
not listed: [8]
inactive: all other assays above

CCN(Cc1cccc(S(=O)(=O)O)c1)c1ccc(C(=C2C=CC(=[N+](CC)Cc3cccc(S(=O)(=O)O)c3)C=C2)c2ccccc2S(=O)(=O)[O-])cc1
inactive: [5] | [9]
active: [1] 20.1 µM | [2] 34.5 µM | [3] 34.5 µM | [4] 15.4 µM | [6] 27.4 µM | [8] 8.67 µM

CC(=O)Oc1cccc(O)c1
not listed: [10]
inactive: all other assays above

CC(=O)OCCC1CCCCC1
inactive: [1] | [2] | [3] | [4] | [5] | [6]

CC(C)(C)CCCCCCOC(=O)c1ccccc1C(=O)OCCCCCCC(C)(C)C
not listed: [8]
inactive: all other assays above

Cc1ccc(N(CC2=NCCN2)c2cccc(O)c2)cc1
not listed: [8] | [9]
inactive: all other assays above

CCOC(=O)c1c(N)sc2c1CCN(Cc1ccccc1)C2
not listed: [8] | [9]
inactive: all other assays above

CC(=O)C(C)=O
not listed: [8] | [9]
inactive: all other assays above

O=NN(CCCl)C(=O)NCCCl
not listed: [5]
inactive: all other assays above

CC(C)C(=O)OCCOc1ccccc1
not listed: [7] | [8] | [9]
inactive: all other assays above

CCOC(=O)c1ccc(NC(=O)CN2CCCCC2)cc1
not listed: [5] | [9] | [10]
inactive: all other assays above

O=C(O)CO
not listed: [8] | [9]
inactive: all other assays above

O=C1[C@@H]2[C@H]3CC[C@H](C3)[C@@H]2C(=O)N1CCCCN1CCN(c2ncccn2)CC1
not listed: [8] | [9]
inactive: all other assays above

O=S(=O)(Cl)c1c(Cl)cccc1Cl
not listed: [8] | [9]
inactive: all other assays above
